Results from the supplement of paper PMC8371130.
Counter-ions that a name gives are not always drawn.

Tested on: HL-1
Test: relative cell viability (CellTiter-Glo) vs DMSO control (% of DMSO control); higher = more viable cells
In short: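 HL-1 mouse atrial cardiomyocytes were plated in 384-well plates at 1000 cells per well together with compounds at 40, 200, 1000 or 5000 nM in 0.01% DMSO. One day later, cells went to a hypoxic workstation (1% O2) for 48 h, then were reoxygenated for 24 h in a normal incubator, or stayed in normoxia for the same time. Cell viability was read by CellTiter-Glo luminescence and normalised to vehicle-treated control cells.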

[1] = oxygen condition: hypoxia 48 h (1% O2) + reoxygenation 24 h, 40 nM
[2] = oxygen condition: hypoxia 48 h (1% O2) + reoxygenation 24 h, 200 nM
[3] = oxygen condition: hypoxia 48 h (1% O2) + reoxygenation 24 h, 1000 nM
[4] = oxygen condition: hypoxia 48 h (1% O2) + reoxygenation 24 h, 5000 nM
[5] = oxygen condition: normoxia 72 h, 40 nM
[6] = oxygen condition: normoxia 72 h, 200 nM
[7] = oxygen condition: normoxia 72 h, 1000 nM
[8] = oxygen condition: normoxia 72 h, 5000 nM

SMILES | relative cell viability [1] | relative cell viability [2] | relative cell viability [3] | relative cell viability [4] | relative cell viability [5] | relative cell viability [6] | relative cell viability [7] | relative cell viability [8]
CC(=O)/N=c1/sc(S(N)(=O)=O)nn1C [Methazolamide] | 100 | 109 | 108 | 109 | 110 | 105 | 99.7 | 108
CN(CCOc1ccc(CC2SC(=O)NC2=O)cc1)c1ccccn1 (centres undefined) [Rosiglitazone HCl] | 107 | 93.8 | 101 | 109 | 100 | 93.8 | 104 | 107
OC(CNCC(O)C1CCc2cc(F)ccc2O1)C1CCc2cc(F)ccc2O1 (centres undefined) [Nebivolol] | 106 | 109 | 106 | 112 | 103 | 107 | 112 | 115
CNC(=O)c1cc(Oc2ccc(NC(=O)Nc3ccc(Cl)c(C(F)(F)F)c3)c(F)c2)ccn1 [Regorafenib] | 107 | 113 | 109 | 114 | 110 | 110 | 114 | 134
Nc1cc(C(Cl)=C(Cl)Cl)c(S(N)(=O)=O)cc1S(N)(=O)=O [Clorsulon] | 109 | 105 | 107 | 113 | 110 | 115 | 116 | 110
C[N+](C)(C)C[C@H](O)CC(=O)[O-] [L-carnitine] | 102 | 104 | 103 | 113 | 101 | 107 | 102 | 107
COc1cc2c(cc1OC)CC(=O)N(CCCN(C)C[C@H]1Cc3cc(OC)c(OC)cc31)CC2 [Ivabradine HCl] | 108 | 106 | 107 | 106 | 105 | 106 | 102 | 106
C[C@@H](NCCCc1cccc(C(F)(F)F)c1)c1cccc2ccccc12 | 102 | 102 | 105 | 102 | 95.2 | 95.9 | 109 | 106
